TRHR PAM = qHTS for Small Molecule Agonists and Allosteric Enhancers of Human TRH Receptor: Primary Screen for Enhancers. TRHR cells, fluo-8 calcium fluorescence, EC20 TRH enhancement. enhancement, % at 2 µM. 0.66% of 360,000 active; in the data active = enhancement above about 30%
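Enhancer read-out: after compound pinning and an initial kinetic agonist-mode read, an EC20 of TRH (10 nM final) was injected and fluo-8 calcium signal (Ex 480/Em 530) followed at 1 s/cycle for 100 cycles in TRHR-expressing cells.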
TRPML1 blocker = qHTS for Inhibitors of the Human Mucolipin Transient Receptor Potential 1 (TRPML1); Mucolipin-1 (Homo sapiens), Q9GZU1; TRPML1-inducible cells, Ca2+ dye fluorescence, FDSS; hits give low values; inhibition of EC80 agonist-evoked calcium signal; activity change, negative = inhibition, % (no concentration beside the values); 0.02% of 390,000 active; AID 624415, 2012; in the data active = activity change below about -50%; inconclusive = between about -30% and that limit;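 note: stimulus is agonist 54-4 at its EC80 concentration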
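TRPML1-DL cells, Tet-induced overnight (~16 h, 37 °C) at 1,500 cells/well, were loaded with Ca8 no-wash dye plus quencher for 45-90 min at room temperature. Compounds were pinned during FDSS kinetic reading; agonist 54-4 at EC80 (4 uM final) then added.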
GLP1R cytotox = qHTS of GLP-1 Receptor Inverse Agonists: Cytotox Screen; Potency, µM (top dose mostly 38.3 µM), usual class: inhibitors; HEK293 cAMP-luciferase reporter cells, luminescence, 24 h; 0.13% of 410,000 active;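 note: loss of luciferase light is scored as toxicity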
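Cells in DMEM/10% Nu serum/1% pen-strep, 1536-well format. Pre-incubated 12 h, dosed with 23 nL compound, incubated a further 24 h. Luciferase detection, 12 min at room temp, luminescence.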
PTHR1 ag = qHTS for PTHR1 Agonists: Primary Screen | Parathyroid hormone/parathyroid hormone-related peptide receptor (Homo sapiens), Q03431 | HEK293 GP2 PTHR1 cells, GloSensor cAMP luminescence, 1 h | Potency, µM (titrated, usually from 115 µM), actives largely listed as activators | 0.075% of 410,000 active | AID 743266, 2014; note: nearly all actives have a fitted effect of over 55% in size
Target sequence (Q03431 whole entry, looked up): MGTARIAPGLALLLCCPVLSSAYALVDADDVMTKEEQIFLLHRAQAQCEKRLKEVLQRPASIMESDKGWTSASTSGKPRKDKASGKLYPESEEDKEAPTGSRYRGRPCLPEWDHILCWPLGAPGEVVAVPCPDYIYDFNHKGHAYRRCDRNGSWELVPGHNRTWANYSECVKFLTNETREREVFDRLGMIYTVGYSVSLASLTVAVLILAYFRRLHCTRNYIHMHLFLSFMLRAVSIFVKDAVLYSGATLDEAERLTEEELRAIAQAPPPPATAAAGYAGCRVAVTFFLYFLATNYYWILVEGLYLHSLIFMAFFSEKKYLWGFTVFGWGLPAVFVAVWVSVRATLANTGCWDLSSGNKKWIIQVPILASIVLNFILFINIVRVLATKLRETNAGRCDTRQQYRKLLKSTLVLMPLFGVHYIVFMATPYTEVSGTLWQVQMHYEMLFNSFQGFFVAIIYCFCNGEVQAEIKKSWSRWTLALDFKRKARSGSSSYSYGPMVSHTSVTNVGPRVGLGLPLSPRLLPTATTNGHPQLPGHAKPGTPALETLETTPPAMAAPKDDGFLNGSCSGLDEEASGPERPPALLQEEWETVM
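HEK-293-derived GP2 cells expressing PTHR1 and a GloSensor cAMP reporter, 3,000/well, plated overnight, given luciferin plus IBMX (each 0.5 mM as added) for 1 h at 37 °C, then compound for 1 h at 37 °C. Luminescence was read after 15 min at room temperature.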
TRPML1 ag = qHTS for Agonists of the Human Mucolipin Transient Receptor Potential 1 (TRPML1); 0.12% of 410,000 active; TRPML1-expressing cells, Ca2+ dye fluorescence, FDSS; Mucolipin-1 (Homo sapiens), Q9GZU1; activation, % (test concentration not listed); in the data active = activation above about 50%; inconclusive = mostly about 30% to 49%
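Kinetic FDSS Ca2+ read in Tet-induced TRPML1-DL cells (ABD Ca8 dye plus quencher, 45-90 min RT loading): baseline, then compound, then 110 s agonist window; EC80 agonist 54-4 at 4uM final added afterwards for a 110 s antagonist window.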
TRHR agonist = qHTS for Small Molecule Agonists and Allosteric Enhancers of Human TRH Receptor: Primary Screen for Agonists; activation, % at 2 µM; 0.18% of 360,000 active; AID 493084, 2011; Thyrotropin-releasing hormone receptor (Homo sapiens), P34981; TRHR cells, calcium flux fluo-8, FDSS agonist mode; in the data active = activation above about 30%
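TRHR-expressing cells loaded with fluo-8 calcium dye; 23 nL library compound pin-transferred, kinetic FDSS fluorescence (Ex 480/Em 530) recorded about 180 s for agonist-induced calcium release, before a 10 nM TRH EC20 addition for potentiator mode.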
Numbers stand for hits; - = inactive; ? = inconclusive; . = no result shown. The list is not random: actives were taken first. Their share in the collection is about 0.93%. Unless noted, calls come from the whole dose curve; as a rule, active = well fitted curve in the direction sought with a large enough effect; inconclusive = small, poorly fitted or top-dose-only effect, or another doubt; inactive = no such curve, though single readings can be large; an effect the other way counts as inactive or inconclusive.

SMILES	TRHR PAM	TRPML1 blocker	GLP1R cytotox	PTHR1 ag	TRPML1 ag	TRHR agonist
CC(O)COCC1OC2OC3C(COCC(C)O)OC(OC4C(COCC(C)O)OC(OC5C(COCC(C)O)OC(OC6C(COCC(C)O)OC(OC7C(COCC(C)O)OC(OC8C(COCC(C)O)OC(OC1C(OCC(C)O)C2OCC(C)O)C(OCC(C)O)C8OCC(C)O)C(OCC(C)O)C7OCC(C)O)C(OCC(C)O)C6OCC(C)O)C(OCC(C)O)C5OCC(C)O)C(OCC(C)O)C4OCC(C)O)C(OCC(C)O)C3OCC(C)O (centres undefined)	.	.	.	.	-	.
COc1ccccc1N1CCN(C2CCCCC2NS(=O)(=O)c2ccc(Cl)cc2)CC1 (centres undefined)	-	-	-	-	-	46.2
COc1ccc2[nH]c(C)c(C(=O)CNc3nccs3)c2c1	.	.	.	.	-	.
Clc1ccc(/C=N/NC(=Nc2ccccc2)c2ccccn2)c(Cl)c1	-	-	10µM	-	-	-
COC(=O)C1CCN(C(=O)COC(=O)c2ccc(=O)n(Cc3ccccc3)n2)CC1	-	-	-	-	-	-
COc1ccc(C(=O)/C=C2/C(=O)Nc3ccccc32)c(OC)c1	-	-	10µM	-	-	-
Cc1ccc(NC(=O)CS(=O)CC(=O)N2CCN(c3ccccc3)CC2)cc1 (centres undefined)	31.2	-	-	-	-	-
CN(CCC#N)c1ccc(/C=C/c2ccnc3ccccc23)cc1	.	.	.	.	-	.
Cc1ccc(SCC(CC(C)C)N2CCN(C)CCC2=O)cc1 (centres undefined)	.	-	.	.	-	.
CCOC(=O)Cn1c(=O)oc2ccc(C)cc21	-	-	-	-	-	-
O=C(NC1CCCCCC1)C1CCC(CNS(=O)(=O)c2cccc3cccnc23)CC1 (centres undefined)	.	.	.	.	-	.
Cc1cc(=O)[nH]c(SCC(=O)Nc2ccc3c(c2)OCCO3)n1	32	-	-	-	-	-
O=C(CCCn1nnc2ccccc2c1=O)N[C@H](C(=O)O)c1ccccc1	-	-54	-	-	-	-
CCOc1ccc(Nc2nc(N)c([N+](=O)[O-])c(N3CCOCC3)n2)cc1	37.6	-	-	-	-	-
Clc1cccc[n+]1CCc1ccccc1	.	.	.	.	-	.
COc1cc(C2c3c(oc4cc(C)c(C)cc4c3=O)C(=O)N2CCCN2CCOCC2)ccc1O (centres undefined)	-	-	-	-	-	-
O=c1[nH]c2ccc(S(=O)(=O)N3CCN(S(=O)(=O)c4ccc5c(c4)OCCO5)CC3)cc2[nH]c1=O	-	.	.	.	.	-
CC(OC(=O)/C(C#N)=C/c1ccc(N(C)C)cc1)C(=O)N(C)c1ccccc1 (centres undefined)	-	-	-	-	?	49
O=C(O)COc1ccccc1/C=N/NC(=O)Cc1csc(Nc2cccc(C(F)(F)F)c2)n1	36	-	-	-	-	-
N#C/C(=C(/O)c1ccc(F)cc1)c1nc2ccccc2s1	-	-	-	-	-	-
OC(Cc1ccc2ccccc2n1)c1c(Cl)cccc1Cl (centres undefined)	.	.	.	.	-	.
O=[S+]([O-])(c1ccc2nsnc2c1)N1CCN([S+](=O)([O-])c2c(F)cccc2F)CC1	-	.	.	.	.	-
CCOC(=O)CC1C(=O)NCCN1Cc1cccc(OC)c1 (centres undefined)	36	-	-	-	-	-
CC(C)NC(=O)NC(=O)COC(=O)c1cc(S(=O)(=O)N2CCCCC2)ccc1N1CCOCC1	-	-	-	-	-	-
CCOc1ccc(NC(=O)Nc2cnccn2)cc1	36	-	-	-	-	-
SMILES	TRHR PAM	TRPML1 blocker	GLP1R cytotox	PTHR1 ag	TRPML1 ag	TRHR agonist
CCN(CC)S(=O)(=O)c1ccc(N2CCCCC2)c(NC(=O)/C(C#N)=C/c2ccc(OC)cc2)c1	-	-	-	-	-	-
COc1ccc(N(Cc2ccccc2)C(=O)c2nc(S(C)(=O)=O)ncc2Cl)cc1	-	-	?	-	-	-
Cc1ccc(NC(=O)Cc2coc3ccc(C(C)C)cc23)cc1Cl	-	-	-	-	-	-
O=S(=O)(c1ccc2c(c1)OCCO2)N1CCN(S(=O)(=O)c2cccc[n+]2[O-])CC1	-	.	.	.	.	-
Cc1ccccc1CNS(=O)(=O)c1c(C(=O)N2CCCC2)c(C)n(C)c1C	35	-	-	-	-	-
O=C(c1cc(-c2ccc(Cl)cc2Cl)on1)N1CCCC1	-	-	-	-	-	-
C/C(=N\Nc1ncnc2sc(C)c(C)c12)c1ccccn1	-	-	-	-	58	55
CCCOC1CCCN(C(=O)c2ccc(OC3CCN(C(=O)CCOC)CC3)cc2)C1 (centres undefined)	-	-	-	-	-	-
O=C(O)C(Cc1ccccc1)N1C(=O)/C(=C/c2ccccc2)SC1=S (centres undefined)	-	-	-	-	-	-
Nc1nc(Sc2ccc([N+](=O)[O-])c3nonc23)c2[nH]cnc2n1	.	-	8.91µM	-	-	.
Cc1ccc(S(=O)(=O)/N=C2\C=C(Nc3cccc(C(=O)O)c3)C(=O)c3ccccc32)cc1	-	-	?	-	-	-
O=C1C2C3C=CC(C3)C2C(=O)N1CCCCCCN1C(=O)C2C3C=CC(C3)C2C1=O (centres undefined)	32	-	-	-	-	-
CC(=O)Nc1ccc2sc(C)nc2c1	37.4	-	-	-	-	-
Cc1cc(C)c(S(=O)(=O)N2CCN(C(=O)C3COc4ccccc4O3)CC2)c(C)c1 (centres undefined)	36.4	-	-	-	-	-
CN(C)CCNC(=O)c1cccc2nc3cccc(F)c3nc12	.	-	-	-	-	.
CN(C)S(=O)(=O)N1CCN(c2cc(Cl)ccc2Cl)CC1	35.1	-	-	-	-	-
CCc1nnc(NC(=O)[C@@H]2CCCN2C(=O)c2cccs2)s1	.	.	.	.	-	.
CN(C)c1ccc(Cn2ccc3ccccc32)cc1	.	.	.	.	-	.
CN(C)C=Nc1nonc1-c1ccccc1	-	-	-	-	-	-
COc1ccc(/C(C)=N/Nc2cccc(C(=O)O)c2)cc1OC	-	-	-	-	-	-
CC1CCC(N2CC(=O)N(C3CCCC3)C(c3ccc(Cl)cc3)C2=O)CC1 (centres undefined)	31.0	-	-	-	-	-
CCOc1ccc(CN2CCN(C3CCC3)CC2CCO)cc1 (centres undefined)	-	-	-	-	-	-
O=[N+]([O-])c1ccc(C(O)C23CN4CN(CN(C4)C2)C3)cc1 (centres undefined)	40.3	-	-	-	-	-
CCOc1ccccc1NC(=O)Cn1c(=O)n(Cc2ccco2)c(=O)c2cccnc21	44	-	-	-	-	-
C(=N\NC(=Nc1ccccc1)c1ccccn1)/c1ccccn1	-	-	-	-	-	-
O=C(COC(=O)c1cc(S(=O)(=O)N2CCCCC2)ccc1N1CCOCC1)NCCc1ccc(F)cc1	31	-	-	-	-	-

From PubChem
